Source: PubChem BioAssay (EPA / NIEHS)
Results filed as inconclusive are left out. Where a structure was tested more than once in an assay, its records may differ in their call. Active and inactive are the calls of the source. The calls were made as follows, unless noted: active = hit-call score of the fitted dose curve at least 0.9, where 1 is the maximum; inactive = score below 0.9.

What was measured:
[1] = target: Retinoic acid receptor alpha (Homo sapiens) (UniProt P10276); assay: ATG_RARa_TRANS: Attagene TRANS-FACTORIAL HepG2 Assay for human Retinoic Acid Receptor alpha (RARa) (AID 2283005; active = hit-call score of the fitted dose curve at least 0.9, where 1 is the maximum)
How it was run: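 Reporter transcripts, measured by RT-PCR with fluorescent labeling and capillary electrophoresis after 24 h dosing, reflect activity of an exogenous human RARa–GAL4 fusion in transiently transfected HepG2. Fitted for increase relative to DMSO.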

[2] = BSK_3C_Proliferation: Cell Proliferation Assessment in the BioMAP Diversity Plus: 3C Assay (AID 2283006); settings: primary human endothelial cells (HUVEC);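 as to AC50: potency may reflect either rise or fall in cell number versus DMSO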
How it was run: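 Subconfluent HUVEC (3C system) cultured with chemical; relative cell number read at 48 h by sulforhodamine B total-protein staining (0.1% SRB after 10% TCA fixation, 560 nm). Bidirectional fit relative to DMSO.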

[3] = target: human Retinoic Acid Receptor gamma (RARg), RARG (gene 5916) (UniProt P13631); assay: ATG_RARg_TRANS: Attagene TRANS-FACTORIAL HepG2 Assay for human Retinoic Acid Receptor gamma (RARg) (AID 2283009; active = hit-call score of the fitted dose curve at least 0.9, where 1 is the maximum)
How it was run: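 HepG2 transiently transfected with GAL4-UAS reporter units and chimeric NR-Gal4 constructs; 24 h compound exposure. Reporter mRNA quantified by RT-PCR, FAM labeling, HpaI digestion and capillary electrophoresis; gain-of-signal versus DMSO.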

[4] = target: human RAR-related Orphan Receptor gamma (RORg), RORC (gene 6097) (UniProt P51449); assay: ATG_RORg_TRANS: Attagene TRANS-FACTORIAL HepG2 Assay for human RAR-related Orphan Receptor gamma (RORg) (AID 2283011; active = hit-call score of the fitted dose curve at least 0.9, where 1 is the maximum)
How it was run: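 First, HepG2 liver cells were transfected with GAL4-UAS-driven reporter constructs and the RORg-Gal4 fusion. Next, they were treated with chemical for 24 h. Finally, reporter mRNA was quantified by RT-PCR and capillary electrophoresis, with upward activity fitted against DMSO.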

[5] = target: human Retinoid X Receptor beta (RXRb), RXRB (gene 6257) (UniProt P28702); assay: ATG_RXRb_TRANS: Attagene TRANS-FACTORIAL HepG2 Assay for human Retinoid X Receptor beta (RXRb) (AID 2283013; active = hit-call score of the fitted dose curve at least 0.9, where 1 is the maximum)
How it was run: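 HepG2 cells were transiently transfected with multiplexed GAL4-UAS reporters and a chimeric RXRb-Gal4 construct, then exposed for 24 h. Reporter mRNA was quantified by RT-PCR, FAM labeling, HpaI digestion and capillary electrophoresis; gain of signal was scored against DMSO.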

[6] = target: human Thyroid Receptor alpha (THRa1), THRA (gene 7067) (UniProt P10827); assay: ATG_THRa1_TRANS: Attagene TRANS-FACTORIAL HepG2 Assay for human Thyroid Receptor alpha (THRa1) (AID 2283014; active = hit-call score of the fitted dose curve at least 0.9, where 1 is the maximum)
How it was run: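 Reporter transcript induction, read by capillary electrophoresis of 6-FAM-labelled RT-PCR products, reflects activity of a transfected THRa1-Gal4 fusion in HepG2 liver cells. Cells were dosed for 24 h; activity was fitted in the positive direction against DMSO.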

[7] = read-out: E-selectin (Homo sapiens) (UniProt P16581); assay: BSK_3C_Eselectin: BioMAP Diversity Plus: 3C Assay for Eselectin Biomarker Activity (AID 2283015); settings: primary human endothelial cells (HUVEC); actives raise or lower the signal
How it was run: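 ELISA read-out of E-selectin on endothelial monolayers after 24 h chemical treatment. Human umbilical vein primary cells served as the system, with DMSO defining baseline activity for bidirectional fitting.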

[8] = read-out: Interleukin-1 alpha (IL1a), IL1A (gene 3552); assay: BSK_BE3C_IL1a: BioMAP Diversity Plus: BE3C Assay for Interleukin-1 alpha (IL1a) Biomarker Activity (AID 2283016); settings: primary human bronchial epithelial cells; actives raise or lower the signal
How it was run: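 Human primary bronchial epithelial cells, 24 h chemical exposure; IL-1a quantified by ELISA, fitted bidirectionally against DMSO. Cytotoxicity assessed in parallel by SRB total-protein staining at the time of measurement.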

[9] = read-out: Monocyte Chemoattractant Protein-1 (MCP1), CCL2 (gene 6347); assay: BSK_3C_MCP1: BioMAP Diversity Plus: 3C Assay for Monocyte Chemoattractant Protein-1 (MCP1) Biomarker Activity (AID 2283017); settings: primary human endothelial cells (HUVEC); actives raise or lower the signal
How it was run: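 ELISA read-out of MCP-1 from human umbilical vein endothelial cell cultures harvested 24 h post-dosing. Gain or loss of signal was fitted relative to DMSO.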

[10] = read-out: Monocyte Chemoattractant Protein-1 (MCP1), CCL2 (gene 6347); assay: BSK_4H_MCP1: BioMAP Diversity Plus: 4H Assay for Monocyte Chemoattractant Protein-1 (MCP1) Biomarker Activity (AID 2283018); settings: primary human endothelial cells (HUVEC); actives raise or lower the signal
How it was run: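 Human umbilical vein endothelial cells (4H system) exposed to chemicals for 24 h in 96-well format. MCP-1 measured by ELISA; bidirectional fitting against DMSO, with SRB total-protein staining in parallel cultures for cytotoxicity.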

[11] = read-out: Human Leukocyte Antigen - DR isotype (HLADR), HLA-DRA (gene 3122); assay: BSK_3C_HLADR: BioMAP Diversity Plus: 3C Assay for Human Leukocyte Antigen - DR isotype (HLADR) Biomarker Activity (AID 2283019); settings: primary human endothelial cells (HUVEC); actives raise or lower the signal
How it was run: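 ELISA readout of surface HLA-DR on human umbilical vein endothelium, taken 24 h after chemical treatment. Gain- and loss-of-signal were both fitted relative to DMSO.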

[12] = read-out: Interleukin-8 (IL8), CXCL8 (gene 3576); assay: BSK_3C_IL8: BioMAP Diversity Plus: 3C Assay for Interleukin-8 (IL8) Biomarker Activity (AID 2283020); settings: primary human endothelial cells (HUVEC); actives raise or lower the signal
How it was run: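 Primary human umbilical vein endothelial cells were dosed for 24 h. IL-8 was quantified by ELISA and fitted bidirectionally against DMSO. Cytotoxicity was assessed in parallel cultures by SRB staining at 560 nm.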

[13] = read-out: Monokine induced gamma interferon (MIG), CXCL9 (gene 4283); assay: BSK_3C_MIG: BioMAP Diversity Plus: 3C Assay for Monokine induced gamma interferon (MIG) Biomarker Activity (AID 2283021); settings: primary human endothelial cells (HUVEC); actives raise or lower the signal
How it was run: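 HUVEC primary endothelial cultures dosed with chemical; MIG quantified by ELISA at 24 h. Data fitted bidirectionally against DMSO control, with parallel SRB total-protein staining for cytotoxicity.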

[14] = target: human Vitamin D Receptor (VDR), VDR (gene 7421) (UniProt P11473); assay: ATG_VDR_TRANS: Attagene TRANS-FACTORIAL HepG2 Assay for human Vitamin D Receptor (VDR) (AID 2283022; active = hit-call score of the fitted dose curve at least 0.9, where 1 is the maximum)
How it was run: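 Steps: transfect HepG2 with GAL4-UAS-driven reporter constructs; dose compounds 24 h; isolate RNA, reverse-transcribe, PCR-amplify with 6-FAM-labelled primer extension and HpaI digestion; quantify fragments by capillary electrophoresis relative to DMSO.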

[15] = BSK_3C_SRB: Viability Assessment in the BioMAP Diversity Plus: 3C Assay (AID 2283023); settings: primary human endothelial cells (HUVEC);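 also: fitted both ways against DMSO so a hit may be signal rise or drop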
How it was run: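 Absorbance at 560 nm of sulforhodamine B-stained (0.1%) total protein served as a cytotoxicity readout in human umbilical vein endothelial cells, 24 h after chemical treatment. Signal was fitted bidirectionally relative to DMSO.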

[16] = read-out: Matrix Metallopeptidase 1 (MMP1), MMP1 (gene 4312); assay: BSK_BE3C_MMP1: BioMAP Diversity Plus: BE3C Assay for Matrix Metallopeptidase 1 (MMP1) Biomarker Activity (AID 2283024); settings: primary human bronchial epithelial cells; actives raise or lower the signal
How it was run: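 Human primary bronchial epithelial cells (BE3C system) dosed for 24 h; MMP-1 quantified by ELISA. Bidirectional fit against DMSO; cytotoxicity tracked in parallel cultures by SRB total-protein staining.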

[17] = BSK_3C_Vis: BioMAP Diversity Plus: 3C Assay for Morphology Visualization (AID 2283025); settings: primary human endothelial cells (HUVEC);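 also: fitted both ways so gain or loss versus DMSO counts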;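 as to AC50: light microscopy image of cell morphology used as background control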
How it was run: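 Human umbilical vein endothelial cell morphology was inspected by light microscopy 24 h after chemical dosing; scored bidirectionally relative to DMSO.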

[18] = target: Peroxisome proliferator-activated receptor gamma (Homo sapiens) (UniProt P37231); assay: ATG_PPARg_TRANS: Attagene TRANS-FACTORIAL HepG2 Assay for human Peroxisome Proliferator-activated Receptor-gamma (PPARg) (AID 2283007; active = hit-call score of the fitted dose curve at least 0.9, where 1 is the maximum)
How it was run: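 Multiplexed reporter transcription units in HepG2, 24 h dosing, reporter transcripts quantified by fluorescent RT-PCR and capillary electrophoresis. Increase over DMSO scored.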

[19] = target: Nuclear receptor subfamily 1 group I member 2 (Homo sapiens) (UniProt O75469); assay: ATG_PXR_TRANS: Attagene TRANS-FACTORIAL HepG2 Assay for human Pregnane X Receptor (PXR) (AID 2283008; active = hit-call score of the fitted dose curve at least 0.9, where 1 is the maximum)
How it was run: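 Measures mRNA induction of a GAL4-UAS-driven reporter in human HepG2 cells transiently expressing PXR fused to Gal4, following 24 h treatment. DMSO served as negative control and baseline.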

[20] = target: Retinoic acid receptor RXR-alpha (Homo sapiens) (UniProt P19793); assay: ATG_RXRa_TRANS: Attagene TRANS-FACTORIAL HepG2 Assay for human Retinoid X Receptor alpha (RXRa) (AID 2283012; active = hit-call score of the fitted dose curve at least 0.9, where 1 is the maximum)
How it was run: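 HepG2 cells transiently transfected with GAL4-UAS reporter units and chimeric RXRa-Gal4 protein, treated 24 h. Reporter mRNA measured by RT-PCR, fluorescent labelling, HpaI digestion and capillary electrophoresis. Induction fitted against DMSO.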

Measured: AC50

E-selectin (Homo sapiens), sequence (P16581 whole entry, looked up): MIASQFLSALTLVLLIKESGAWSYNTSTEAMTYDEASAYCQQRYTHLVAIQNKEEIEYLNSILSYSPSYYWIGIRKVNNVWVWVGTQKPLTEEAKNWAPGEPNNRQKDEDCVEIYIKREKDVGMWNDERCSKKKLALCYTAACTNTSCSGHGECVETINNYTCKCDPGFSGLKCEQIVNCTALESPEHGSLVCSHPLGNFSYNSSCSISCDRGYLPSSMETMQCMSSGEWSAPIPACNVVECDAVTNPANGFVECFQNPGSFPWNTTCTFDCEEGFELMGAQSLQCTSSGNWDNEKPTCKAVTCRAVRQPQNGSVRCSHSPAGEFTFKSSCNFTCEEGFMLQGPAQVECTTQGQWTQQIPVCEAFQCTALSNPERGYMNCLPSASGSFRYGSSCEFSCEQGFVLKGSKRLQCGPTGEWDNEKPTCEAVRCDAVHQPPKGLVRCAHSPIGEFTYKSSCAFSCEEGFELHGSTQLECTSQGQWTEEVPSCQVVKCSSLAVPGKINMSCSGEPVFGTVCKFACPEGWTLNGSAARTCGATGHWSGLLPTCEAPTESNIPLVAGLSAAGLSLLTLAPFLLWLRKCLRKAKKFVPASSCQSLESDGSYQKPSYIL
human Vitamin D Receptor (VDR), VDR (gene 7421), sequence (P11473 whole entry, looked up, the tested form may be a part): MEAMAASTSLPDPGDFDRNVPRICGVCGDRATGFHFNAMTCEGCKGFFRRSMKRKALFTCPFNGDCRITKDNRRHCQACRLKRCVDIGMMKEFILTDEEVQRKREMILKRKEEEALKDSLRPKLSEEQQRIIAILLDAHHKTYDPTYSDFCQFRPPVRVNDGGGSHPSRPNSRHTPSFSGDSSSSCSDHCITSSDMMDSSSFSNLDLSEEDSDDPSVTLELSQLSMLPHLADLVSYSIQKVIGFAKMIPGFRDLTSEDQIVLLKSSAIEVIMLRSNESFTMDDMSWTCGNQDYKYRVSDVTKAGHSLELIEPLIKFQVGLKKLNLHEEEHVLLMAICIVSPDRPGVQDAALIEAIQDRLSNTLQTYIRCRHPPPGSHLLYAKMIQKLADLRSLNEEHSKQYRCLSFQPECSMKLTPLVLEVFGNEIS
human Retinoid X Receptor beta (RXRb), RXRB (gene 6257), sequence (P28702 whole entry, looked up, the tested form may be a part): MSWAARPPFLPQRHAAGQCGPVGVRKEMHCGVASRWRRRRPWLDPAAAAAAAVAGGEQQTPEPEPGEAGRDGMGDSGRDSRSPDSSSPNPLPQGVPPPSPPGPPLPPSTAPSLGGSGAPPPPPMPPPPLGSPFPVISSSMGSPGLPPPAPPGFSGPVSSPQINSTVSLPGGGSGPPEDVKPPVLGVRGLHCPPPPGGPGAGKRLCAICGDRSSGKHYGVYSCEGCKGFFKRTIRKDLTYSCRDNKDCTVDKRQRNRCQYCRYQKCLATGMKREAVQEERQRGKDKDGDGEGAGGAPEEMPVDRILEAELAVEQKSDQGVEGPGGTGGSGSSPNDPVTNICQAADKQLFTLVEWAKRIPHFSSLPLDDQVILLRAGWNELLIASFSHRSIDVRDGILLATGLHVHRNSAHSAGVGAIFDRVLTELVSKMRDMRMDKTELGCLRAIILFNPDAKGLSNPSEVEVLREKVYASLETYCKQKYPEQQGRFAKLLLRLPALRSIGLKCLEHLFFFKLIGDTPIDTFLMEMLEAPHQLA
human Thyroid Receptor alpha (THRa1), THRA (gene 7067), sequence (P10827 whole entry, looked up, the tested form may be a part): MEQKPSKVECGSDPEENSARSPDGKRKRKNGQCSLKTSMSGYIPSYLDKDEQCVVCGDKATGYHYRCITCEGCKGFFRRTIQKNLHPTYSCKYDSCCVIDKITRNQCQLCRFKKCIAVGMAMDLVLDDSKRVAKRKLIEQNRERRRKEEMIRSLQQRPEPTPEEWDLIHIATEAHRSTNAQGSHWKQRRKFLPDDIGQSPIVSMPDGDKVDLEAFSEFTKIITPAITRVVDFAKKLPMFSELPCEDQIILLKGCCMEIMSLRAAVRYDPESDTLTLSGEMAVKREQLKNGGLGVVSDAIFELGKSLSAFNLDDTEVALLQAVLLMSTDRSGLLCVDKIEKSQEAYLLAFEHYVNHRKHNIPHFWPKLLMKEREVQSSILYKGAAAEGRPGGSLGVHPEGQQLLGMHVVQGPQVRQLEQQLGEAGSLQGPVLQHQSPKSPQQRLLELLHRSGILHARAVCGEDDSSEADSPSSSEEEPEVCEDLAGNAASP
Nuclear receptor subfamily 1 group I member 2 (Homo sapiens), sequence (O75469 whole entry, looked up, the tested form may be a part): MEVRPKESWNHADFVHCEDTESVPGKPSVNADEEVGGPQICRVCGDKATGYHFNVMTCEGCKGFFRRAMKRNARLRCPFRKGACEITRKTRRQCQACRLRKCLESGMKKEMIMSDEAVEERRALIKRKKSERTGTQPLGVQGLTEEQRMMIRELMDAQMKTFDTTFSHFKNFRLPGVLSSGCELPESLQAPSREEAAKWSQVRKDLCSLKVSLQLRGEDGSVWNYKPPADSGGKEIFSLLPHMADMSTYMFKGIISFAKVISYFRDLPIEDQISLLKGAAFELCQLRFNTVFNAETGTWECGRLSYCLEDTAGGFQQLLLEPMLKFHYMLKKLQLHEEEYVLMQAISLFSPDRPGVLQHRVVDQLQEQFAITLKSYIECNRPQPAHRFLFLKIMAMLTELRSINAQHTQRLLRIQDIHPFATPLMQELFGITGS
Retinoic acid receptor RXR-alpha (Homo sapiens), sequence (P19793 whole entry, looked up, the tested form may be a part): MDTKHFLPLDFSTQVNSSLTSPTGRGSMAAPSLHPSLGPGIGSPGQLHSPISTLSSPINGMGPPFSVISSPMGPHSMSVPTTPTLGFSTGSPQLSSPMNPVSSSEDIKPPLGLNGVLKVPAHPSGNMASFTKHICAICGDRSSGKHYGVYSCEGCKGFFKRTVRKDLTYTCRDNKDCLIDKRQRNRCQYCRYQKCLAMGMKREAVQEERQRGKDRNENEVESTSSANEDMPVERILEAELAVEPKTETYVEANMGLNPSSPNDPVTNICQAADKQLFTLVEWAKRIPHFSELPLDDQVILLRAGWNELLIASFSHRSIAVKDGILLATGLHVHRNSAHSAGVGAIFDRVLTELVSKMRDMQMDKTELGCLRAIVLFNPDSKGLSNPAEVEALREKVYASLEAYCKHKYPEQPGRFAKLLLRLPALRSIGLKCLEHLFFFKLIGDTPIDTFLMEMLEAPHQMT
human RAR-related Orphan Receptor gamma (RORg), RORC (gene 6097), sequence (P51449 whole entry, looked up, the tested form may be a part): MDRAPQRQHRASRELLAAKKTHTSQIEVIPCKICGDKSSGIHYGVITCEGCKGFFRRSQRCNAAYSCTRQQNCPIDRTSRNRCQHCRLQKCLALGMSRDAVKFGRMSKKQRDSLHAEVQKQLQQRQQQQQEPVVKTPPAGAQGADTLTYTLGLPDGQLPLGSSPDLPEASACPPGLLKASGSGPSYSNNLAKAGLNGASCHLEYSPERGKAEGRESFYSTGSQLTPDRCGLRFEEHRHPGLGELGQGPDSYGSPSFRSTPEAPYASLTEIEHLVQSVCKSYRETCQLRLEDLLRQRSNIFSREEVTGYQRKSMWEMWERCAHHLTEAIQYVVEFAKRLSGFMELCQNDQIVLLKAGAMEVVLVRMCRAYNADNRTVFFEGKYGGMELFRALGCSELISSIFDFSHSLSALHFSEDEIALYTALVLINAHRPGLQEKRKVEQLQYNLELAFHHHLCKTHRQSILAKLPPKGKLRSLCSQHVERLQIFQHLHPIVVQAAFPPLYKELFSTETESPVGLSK
Retinoic acid receptor alpha (Homo sapiens), sequence (P10276 whole entry, looked up, the tested form may be a part): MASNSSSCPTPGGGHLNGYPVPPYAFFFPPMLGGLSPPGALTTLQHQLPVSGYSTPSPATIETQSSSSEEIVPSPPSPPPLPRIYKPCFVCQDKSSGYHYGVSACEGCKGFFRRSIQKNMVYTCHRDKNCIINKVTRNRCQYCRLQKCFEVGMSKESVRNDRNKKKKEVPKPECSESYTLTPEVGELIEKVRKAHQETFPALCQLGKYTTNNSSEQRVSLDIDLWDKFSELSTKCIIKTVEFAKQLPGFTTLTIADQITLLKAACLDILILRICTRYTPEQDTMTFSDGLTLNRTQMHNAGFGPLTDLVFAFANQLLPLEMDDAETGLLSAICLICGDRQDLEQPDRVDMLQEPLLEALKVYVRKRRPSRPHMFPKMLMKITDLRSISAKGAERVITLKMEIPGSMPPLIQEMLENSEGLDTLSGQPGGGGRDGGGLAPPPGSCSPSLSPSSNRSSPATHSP
Peroxisome proliferator-activated receptor gamma (Homo sapiens), sequence (P37231 whole entry, looked up): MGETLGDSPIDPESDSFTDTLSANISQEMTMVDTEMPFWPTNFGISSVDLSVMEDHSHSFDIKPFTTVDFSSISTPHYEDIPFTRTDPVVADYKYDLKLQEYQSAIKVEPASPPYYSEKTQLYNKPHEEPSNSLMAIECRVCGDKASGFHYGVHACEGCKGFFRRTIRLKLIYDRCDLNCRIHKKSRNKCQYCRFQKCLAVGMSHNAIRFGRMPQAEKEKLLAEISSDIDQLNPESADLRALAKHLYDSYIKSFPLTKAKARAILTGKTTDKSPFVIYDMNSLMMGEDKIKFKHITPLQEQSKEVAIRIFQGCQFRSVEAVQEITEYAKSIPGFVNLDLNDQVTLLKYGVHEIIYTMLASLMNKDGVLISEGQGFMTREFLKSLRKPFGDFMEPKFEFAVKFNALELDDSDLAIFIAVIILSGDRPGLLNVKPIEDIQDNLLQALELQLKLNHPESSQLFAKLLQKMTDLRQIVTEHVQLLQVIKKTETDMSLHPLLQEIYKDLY
human Retinoic Acid Receptor gamma (RARg), RARG (gene 5916), sequence (P13631 whole entry, looked up, the tested form may be a part): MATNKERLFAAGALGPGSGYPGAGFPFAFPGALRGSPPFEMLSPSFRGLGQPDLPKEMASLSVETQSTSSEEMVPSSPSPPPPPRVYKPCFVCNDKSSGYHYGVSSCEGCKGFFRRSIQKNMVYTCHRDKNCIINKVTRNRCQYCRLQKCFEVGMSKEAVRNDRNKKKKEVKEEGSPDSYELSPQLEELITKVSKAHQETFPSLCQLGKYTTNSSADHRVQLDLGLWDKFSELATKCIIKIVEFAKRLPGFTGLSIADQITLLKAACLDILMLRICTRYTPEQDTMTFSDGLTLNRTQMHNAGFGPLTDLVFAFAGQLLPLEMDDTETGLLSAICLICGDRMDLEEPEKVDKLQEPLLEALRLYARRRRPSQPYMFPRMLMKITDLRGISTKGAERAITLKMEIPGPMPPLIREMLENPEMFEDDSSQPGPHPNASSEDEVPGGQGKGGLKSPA

CC(O)CCO (stereo unspecified)
active: [5] 6.17 µM
not listed: [18] | [19] | [20]
inactive: all other assays above

Clc1ccc(Cl)c(Cl)c1
not listed: [3] | [5] | [6] | [19] | [20]
inactive: all other assays above

Cc1cccc(N)c1N
active: [5] 46.1 µM | [7] 30.3 µM | [11] 25.9 µM
not listed: [4] | [8] | [14] | [16]
inactive: all other assays above

c1ccc(N=Nc2ccccc2)cc1
active: [18] 43 µM
not listed: [1] | [3] | [4] | [6]
inactive: all other assays above

O=[N+]([O-])c1ccc(Oc2ccc(Cl)cc2Cl)cc1
active: [2] 32.4 µM | [18] 14.3 µM | [19] 9.58 µM | [7] 20 µM | [9] 27.8 µM | [10] 10.3 µM | [11] 30.5 µM | [12] 20 µM | [15] 31.2 µM | [17] 39 µM
inactive: [20] | [5] | [6] | [8] | [13] | [14]

O=C(O)C1C2CCC(O2)C1C(=O)O (stereo unspecified)
active: [2] 20.5 µM | [7] 18.6 µM | [15] 24.4 µM | [17] 9.13 µM
not listed: [8] | [18] | [19]
inactive: all other assays above

CCCCCCCCOC(=O)c1ccc(C(=O)OCCCCCCCC)c(C(=O)OCCCCCCCC)c1
active: [5] 65.4 µM
not listed: [3] | [4] | [6] | [8] | [14] | [19]
inactive: all other assays above

Nc1ccc(N=Nc2ccccc2)cc1
active: [2] 12.2 µM | [18] 100 µM | [15] 20 µM
not listed: [5] | [6] | [8] | [19]
inactive: all other assays above

Oc1ccccc1Cl
not listed: [1] | [3] | [4] | [6] | [8]
inactive: all other assays above

Nc1ccc(Cl)cc1N
active: [5] 27.8 µM | [7] 3.48 µM | [11] 5.99 µM | [16] 1.69 µM
not listed: [4] | [8] | [19]
inactive: all other assays above

C[C@]12C=CC3=C4CCC(=O)C=C4CC[C@H]3[C@@H]1CC[C@@H]2O
inactive: [18] | [19] | [20] | [5] | [6] | [8] | [9] | [10] | [12] | [13]
active: [2] 6.61 µM | [19] 26.9 µM | [7] 9.4 µM | [11] 20 µM | [15] 7.77 µM | [16] 10.2 µM | [17] 7.2 µM

[As]#[In]
not listed: [8] | [14] | [18] | [19]
inactive: all other assays above

c1ccc2c(c1)-c1cccc3cccc-2c13
active: [5] 31.2 µM
not listed: [4] | [16]
inactive: all other assays above

O=C(Oc1ccc(Br)cc1)N1CCN2CCC1CC2
not listed: [1] | [4] | [5] | [6] | [14]
inactive: all other assays above

OCCCl
not listed: [8] | [16] | [18] | [20]
inactive: all other assays above
